Experimental data reported in the supplement of paper PMC10849652.
Of roughly 7,900 targets only a part is listed; those with a hit were picked by preference. About 0.6% of all pairs of compound and target were hits. A number with no mark means an inactive call.

Experiments:
Test in all cases: log2 fold change, soluble protein after heating vs DMSO (PISA); higher = thermal stabilisation; K562 cells, 10 uM, 30 min; active = over 0.2 and 3.5 SD of the protein, either way, in both replicates (recomputed)
[1] = compound: C1=CC=C(C=C1)C2=NC(=C(N2)C3=CC=NC=C3)C4=CC(=C(C=C4)Cl)O
Method in brief: (§1)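 K562 cells at 2×10^6 cells/mL were treated with 10 μM compound for 30 min. Aliquots were heated for 3 min across 48°C-58°C, pooled, and extracted in PBS with 0.5% NP-40 at 4°C; soluble protein was the supernatant after 21,000xg for 90 min. Soluble protein was quantified by TMTpro 16plex LC-MS/MS with channel sums equalised, and reported as log2 fold change in thermal stability against DMSO controls, with values from duplicates.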

[2] = compound: C1CCN(C1)C(=O)NC2=CC=CC(=C2)NC3=NC=C(C(=N3)NCCC4=CN=CN4)Br
Method in brief: as §1

[3] = compound: C1CN(CCC1(CC2=CC=C(C=C2)Cl)N)C3=NC=NC4=C3C=CN4
Method in brief: as §1

[4] = compound: C/C(=N\NC(=O)C1=CC(=CC=C1)S(=O)(=O)N2CCOCC2)/C3=C(C=CC(=C3)Cl)O
Method in brief: as §1

[5] = compound: C1=CC(=C(C=C1Cl)C2=NC3=NC=CN=C3C(=N2)NC4=CC=NC=C4)F
Method in brief: as §1

[6] = compound: C1=CC2=C(C=CC(=C2)/C=C\3/C(=O)NC(=NCC4=CC=CS4)S3)N=C1
Method in brief: as §1

[7] = compound: C1=CC2=NC=CN=C2C=C1/C=C/3\C(=O)NC(=O)S3
Method in brief: as §1

[8] = compound: C1=CC=C2C(=C1)C3=NNC4=CC=CC(=C43)C2=O
Method in brief: as §1

[9] = compound: C1=CC(=CC=C1C2=NC3=C(N2)C=C(C=C3)C(=O)N)OC4=CC=C(C=C4)Cl
Method in brief: as §1

[10] = compound: C#Cc1cccc(Nc2ncnc3cc(OCCOC)c(OCCOC)cc23)c1 [erlotinib]
Method in brief: as §1

UniProt O75056, sequence (O75056 whole entry, looked up): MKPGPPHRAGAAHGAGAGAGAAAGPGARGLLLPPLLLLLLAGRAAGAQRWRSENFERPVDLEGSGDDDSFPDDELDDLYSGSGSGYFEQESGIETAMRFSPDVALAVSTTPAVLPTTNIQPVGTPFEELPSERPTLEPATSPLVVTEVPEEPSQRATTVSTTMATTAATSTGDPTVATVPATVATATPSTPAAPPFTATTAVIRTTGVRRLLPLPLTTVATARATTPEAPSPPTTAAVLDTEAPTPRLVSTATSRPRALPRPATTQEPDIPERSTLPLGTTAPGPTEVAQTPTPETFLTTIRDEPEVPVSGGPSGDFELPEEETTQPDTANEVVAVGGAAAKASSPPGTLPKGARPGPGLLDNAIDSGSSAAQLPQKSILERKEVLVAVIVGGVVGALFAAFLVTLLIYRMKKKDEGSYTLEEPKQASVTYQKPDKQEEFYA
UniProt O95716, sequence (O95716 whole entry, looked up): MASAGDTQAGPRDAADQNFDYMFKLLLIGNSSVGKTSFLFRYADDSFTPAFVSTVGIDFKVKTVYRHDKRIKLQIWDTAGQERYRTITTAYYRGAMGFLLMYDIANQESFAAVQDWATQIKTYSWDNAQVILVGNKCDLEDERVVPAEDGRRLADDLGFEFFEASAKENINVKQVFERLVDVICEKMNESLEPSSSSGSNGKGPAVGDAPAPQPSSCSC
UniProt O75446, sequence (O75446 whole entry, looked up): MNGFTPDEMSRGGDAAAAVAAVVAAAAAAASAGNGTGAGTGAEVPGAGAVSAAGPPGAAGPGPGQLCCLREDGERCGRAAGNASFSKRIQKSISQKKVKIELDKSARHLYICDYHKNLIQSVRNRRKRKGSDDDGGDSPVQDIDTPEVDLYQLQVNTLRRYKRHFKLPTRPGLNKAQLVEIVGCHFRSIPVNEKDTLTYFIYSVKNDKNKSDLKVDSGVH
UniProt Q5VTB9, sequence (Q5VTB9 whole entry, looked up): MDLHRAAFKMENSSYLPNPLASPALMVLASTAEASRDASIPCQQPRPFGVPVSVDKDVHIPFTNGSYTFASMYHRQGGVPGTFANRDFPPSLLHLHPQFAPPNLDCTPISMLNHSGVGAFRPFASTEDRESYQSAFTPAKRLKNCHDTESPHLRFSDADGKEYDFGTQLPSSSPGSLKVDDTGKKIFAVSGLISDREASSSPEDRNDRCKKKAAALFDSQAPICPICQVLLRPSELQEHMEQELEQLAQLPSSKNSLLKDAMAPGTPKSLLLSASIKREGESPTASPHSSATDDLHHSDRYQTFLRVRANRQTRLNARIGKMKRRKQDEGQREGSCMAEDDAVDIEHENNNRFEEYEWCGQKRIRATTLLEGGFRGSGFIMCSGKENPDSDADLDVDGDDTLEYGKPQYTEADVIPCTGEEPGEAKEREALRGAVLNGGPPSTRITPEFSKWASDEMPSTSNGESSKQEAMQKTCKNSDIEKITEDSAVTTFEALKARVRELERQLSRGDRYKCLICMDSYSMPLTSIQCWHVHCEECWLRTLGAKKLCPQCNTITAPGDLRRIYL
UniProt Q04206, sequence (Q04206 whole entry, looked up): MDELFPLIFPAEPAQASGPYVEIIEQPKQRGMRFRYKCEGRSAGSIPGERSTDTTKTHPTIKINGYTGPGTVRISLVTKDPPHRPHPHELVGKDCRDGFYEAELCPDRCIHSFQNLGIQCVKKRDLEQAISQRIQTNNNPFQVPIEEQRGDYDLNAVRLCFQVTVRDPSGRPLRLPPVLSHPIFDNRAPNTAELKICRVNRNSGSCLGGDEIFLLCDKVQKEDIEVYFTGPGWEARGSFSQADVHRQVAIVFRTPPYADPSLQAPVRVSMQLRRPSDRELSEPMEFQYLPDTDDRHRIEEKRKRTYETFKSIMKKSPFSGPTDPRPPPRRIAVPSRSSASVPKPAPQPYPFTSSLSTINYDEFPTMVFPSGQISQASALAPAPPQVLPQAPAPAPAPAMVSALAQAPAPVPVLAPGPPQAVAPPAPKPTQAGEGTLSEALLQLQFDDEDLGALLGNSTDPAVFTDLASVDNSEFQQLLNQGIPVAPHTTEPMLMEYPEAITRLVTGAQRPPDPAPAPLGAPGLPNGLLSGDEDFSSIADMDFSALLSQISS
UniProt Q9H4P4, sequence (Q9H4P4 whole entry, looked up): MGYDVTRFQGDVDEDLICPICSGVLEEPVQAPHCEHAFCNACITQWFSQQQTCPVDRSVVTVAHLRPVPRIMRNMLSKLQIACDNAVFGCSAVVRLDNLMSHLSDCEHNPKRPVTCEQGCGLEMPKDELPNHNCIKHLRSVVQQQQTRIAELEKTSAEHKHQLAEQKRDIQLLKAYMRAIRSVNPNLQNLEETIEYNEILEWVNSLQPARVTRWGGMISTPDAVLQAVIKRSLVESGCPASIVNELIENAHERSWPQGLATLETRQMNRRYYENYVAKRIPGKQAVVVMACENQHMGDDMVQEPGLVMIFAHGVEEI
UniProt O00560, sequence (O00560 whole entry, looked up): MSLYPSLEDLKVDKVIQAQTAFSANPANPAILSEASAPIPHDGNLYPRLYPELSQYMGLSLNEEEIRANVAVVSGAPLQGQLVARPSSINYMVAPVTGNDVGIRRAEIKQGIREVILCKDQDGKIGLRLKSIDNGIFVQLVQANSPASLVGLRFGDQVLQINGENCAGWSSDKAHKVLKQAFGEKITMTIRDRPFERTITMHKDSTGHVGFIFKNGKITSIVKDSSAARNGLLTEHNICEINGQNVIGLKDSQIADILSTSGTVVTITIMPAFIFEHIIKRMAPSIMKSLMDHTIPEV
UniProt Q02383, sequence (Q02383 whole entry, looked up): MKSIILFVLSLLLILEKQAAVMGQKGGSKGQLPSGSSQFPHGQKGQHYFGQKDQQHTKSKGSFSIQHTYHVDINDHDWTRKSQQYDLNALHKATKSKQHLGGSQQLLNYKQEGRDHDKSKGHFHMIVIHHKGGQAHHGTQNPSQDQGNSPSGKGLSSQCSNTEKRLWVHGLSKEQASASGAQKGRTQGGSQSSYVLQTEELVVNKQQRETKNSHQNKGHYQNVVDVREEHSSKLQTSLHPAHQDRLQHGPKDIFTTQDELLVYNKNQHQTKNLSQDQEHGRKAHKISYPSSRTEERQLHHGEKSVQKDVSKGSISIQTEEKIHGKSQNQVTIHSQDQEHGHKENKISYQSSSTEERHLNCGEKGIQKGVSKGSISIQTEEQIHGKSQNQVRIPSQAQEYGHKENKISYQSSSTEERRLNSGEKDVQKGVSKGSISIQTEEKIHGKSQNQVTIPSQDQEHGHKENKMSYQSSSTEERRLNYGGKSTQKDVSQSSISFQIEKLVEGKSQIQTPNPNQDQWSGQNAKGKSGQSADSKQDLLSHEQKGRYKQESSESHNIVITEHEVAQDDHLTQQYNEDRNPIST
UniProt Q96GF1, sequence (Q96GF1 whole entry, looked up): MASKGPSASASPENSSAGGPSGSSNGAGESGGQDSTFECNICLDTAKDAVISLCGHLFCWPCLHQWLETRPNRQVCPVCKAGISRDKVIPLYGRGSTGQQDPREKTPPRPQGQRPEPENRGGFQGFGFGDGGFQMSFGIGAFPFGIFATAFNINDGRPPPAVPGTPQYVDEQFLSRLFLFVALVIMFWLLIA
UniProt A1X283, sequence (A1X283 whole entry, looked up): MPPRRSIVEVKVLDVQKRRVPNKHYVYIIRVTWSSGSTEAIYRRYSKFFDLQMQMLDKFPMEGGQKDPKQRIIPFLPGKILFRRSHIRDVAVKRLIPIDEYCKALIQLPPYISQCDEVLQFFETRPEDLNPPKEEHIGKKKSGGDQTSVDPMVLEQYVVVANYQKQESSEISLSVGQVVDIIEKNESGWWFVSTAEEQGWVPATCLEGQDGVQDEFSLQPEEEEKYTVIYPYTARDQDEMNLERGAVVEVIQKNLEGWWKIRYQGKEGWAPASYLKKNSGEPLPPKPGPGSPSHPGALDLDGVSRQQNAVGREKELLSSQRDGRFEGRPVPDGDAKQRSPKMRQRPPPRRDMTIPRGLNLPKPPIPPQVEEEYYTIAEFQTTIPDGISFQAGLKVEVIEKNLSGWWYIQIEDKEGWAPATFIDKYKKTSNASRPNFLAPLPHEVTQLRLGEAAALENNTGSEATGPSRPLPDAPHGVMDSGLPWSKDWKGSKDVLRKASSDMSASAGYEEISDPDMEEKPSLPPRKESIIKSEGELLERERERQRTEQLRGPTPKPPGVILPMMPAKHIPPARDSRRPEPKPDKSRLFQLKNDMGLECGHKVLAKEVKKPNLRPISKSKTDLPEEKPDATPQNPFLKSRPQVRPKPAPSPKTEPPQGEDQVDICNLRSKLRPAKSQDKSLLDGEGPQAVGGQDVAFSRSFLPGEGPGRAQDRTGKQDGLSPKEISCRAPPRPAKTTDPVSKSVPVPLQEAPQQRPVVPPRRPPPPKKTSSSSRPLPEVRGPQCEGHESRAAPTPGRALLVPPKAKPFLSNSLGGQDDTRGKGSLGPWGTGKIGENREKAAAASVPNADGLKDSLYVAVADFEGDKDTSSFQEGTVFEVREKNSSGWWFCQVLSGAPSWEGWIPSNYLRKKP
UniProt Q7L099, sequence (Q7L099 whole entry, looked up): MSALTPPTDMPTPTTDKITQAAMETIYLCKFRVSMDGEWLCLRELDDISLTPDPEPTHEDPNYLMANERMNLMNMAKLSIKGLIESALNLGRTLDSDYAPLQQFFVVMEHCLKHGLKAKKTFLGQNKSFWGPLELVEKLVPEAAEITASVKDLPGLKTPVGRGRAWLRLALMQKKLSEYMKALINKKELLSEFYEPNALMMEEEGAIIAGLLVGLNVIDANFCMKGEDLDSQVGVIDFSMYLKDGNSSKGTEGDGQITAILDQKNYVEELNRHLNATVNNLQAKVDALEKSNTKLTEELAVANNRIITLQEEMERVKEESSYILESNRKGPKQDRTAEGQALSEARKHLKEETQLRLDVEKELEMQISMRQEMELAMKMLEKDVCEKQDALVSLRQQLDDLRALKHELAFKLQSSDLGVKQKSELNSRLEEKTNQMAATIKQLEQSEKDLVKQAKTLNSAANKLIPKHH

Q: Which log2 fold change [1] does the source give for RPS3 (UniProt E9PJN9) here?
A: The log2 fold change was 0.203.

Q: What about the log2 fold change [2] of the same target?
A: Its log2 fold change is 0.021.

Q: What about the log2 fold change [3] of the same target?
A: Its log2 fold change is -0.151.

Q: What does the source list for SEMG2 (UniProt Q02383)?
A: log2 fold change [4]: 1.75; log2 fold change [5]: 0.047; log2 fold change [6]: 0.237; log2 fold change [7]: -0.042; log2 fold change [8]: -0.562 (active); log2 fold change [2]: -0.071; log2 fold change [3]: 0.06

Q: What does the source list for RELA (UniProt Q04206)?
A: log2 fold change [4]: 0.034; log2 fold change [5]: 0.003; log2 fold change [9]: -0.011; log2 fold change [6]: -0.007; log2 fold change [7]: 0.014; log2 fold change [1]: -0.002; log2 fold change [8]: 0.004; log2 fold change [2]: -0.022; log2 fold change [3]: 0.011

Q: For SAP30 (UniProt O75446), which log2 fold change [10] is on record?
A: Its log2 fold change is -0.04.

Q: And the log2 fold change [4]?
A: The log2 fold change was 0.061.

Q: What about the log2 fold change [5] of the same target?
A: Its log2 fold change is -0.069.

Q: What about the log2 fold change [9] of the same target?
A: The log2 fold change was -0.027.

Q: And the log2 fold change [6]?
A: Its log2 fold change is 0.018.

Q: What about the log2 fold change [8] of the same target?
A: The log2 fold change was -0.13.

Q: SDC3 (UniProt O75056) was tested. Which log2 fold change [4] did it give?
A: Its log2 fold change is -0.135.

Q: What about the log2 fold change [5] of the same target?
A: The log2 fold change was -0.015.

Q: What about the log2 fold change [6] of the same target?
A: Its log2 fold change is 0.05.

Q: And the log2 fold change [8]?
A: Its log2 fold change is -0.157.

Q: What about the log2 fold change [2] of the same target?
A: The log2 fold change was -0.139.

Q: And the log2 fold change [3]?
A: The log2 fold change was 0.203.

Q: SH3PXD2B (UniProt A1X283) was tested. Which log2 fold change [10] did it give?
A: The log2 fold change was 0.

Q: What about the log2 fold change [4] of the same target?
A: The log2 fold change was -0.036.

Q: What about the log2 fold change [5] of the same target?
A: The log2 fold change was -0.013.

Q: What about the log2 fold change [9] of the same target?
A: The log2 fold change was -0.153.

Q: And the log2 fold change [6]?
A: Its log2 fold change is 0.04.

Q: What about the log2 fold change [7] of the same target?
A: The log2 fold change was -0.012.

Q: And the log2 fold change [8]?
A: The log2 fold change was 0.04.

Q: What about the log2 fold change [2] of the same target?
A: The log2 fold change was -0.034.

Q: What about the log2 fold change [3] of the same target?
A: The log2 fold change was 0.132.

Q: What does the source list for RAB3D (UniProt O95716)?
A: log2 fold change [10]: -0.094; log2 fold change [4]: 0.036; log2 fold change [9]: -0.141; log2 fold change [6]: -0.055; log2 fold change [7]: 0.006; log2 fold change [1]: -0.145; log2 fold change [8]: -0.058; log2 fold change [2]: 0.007; log2 fold change [3]: 0.036

Q: What does the source list for RNF185 (UniProt Q96GF1)?
A: log2 fold change [10]: -0.054; log2 fold change [4]: -0.006; log2 fold change [9]: 0.009; log2 fold change [6]: 0.136; log2 fold change [7]: 0.026; log2 fold change [1]: 0.133; log2 fold change [8]: -0.007; log2 fold change [2]: 0.457; log2 fold change [3]: -0.031

Q: How did the log2 fold change [10] turn out when RNF220 isoform 3 (UniProt Q5VTB9) was run?
A: Its log2 fold change is -0.109.

Q: And the log2 fold change [4]?
A: Its log2 fold change is -0.021.

Q: What about the log2 fold change [9] of the same target?
A: Its log2 fold change is 0.229.

Q: What about the log2 fold change [6] of the same target?
A: Its log2 fold change is -0.05.

Q: And the log2 fold change [8]?
A: The log2 fold change was -0.055.

Q: Which results are given for RBM26 isoform 3 (UniProt Q5T8P6)?
A: log2 fold change [4]: 0.22; log2 fold change [6]: -0.079; log2 fold change [8]: -0.149

Q: What does the source list for SDCBP isoform 2 (UniProt O00560)?
A: log2 fold change [10]: 0.157; log2 fold change [5]: 0.007; log2 fold change [9]: 0.159; log2 fold change [7]: 0.009; log2 fold change [1]: -0.299; log2 fold change [2]: 0.249; log2 fold change [3]: 0.096

Q: Which log2 fold change [4] does the source give for RNF41 (UniProt Q9H4P4) here?
A: The log2 fold change was 0.043.

Q: What about the log2 fold change [6] of the same target?
A: The log2 fold change was -0.074.

Q: What about the log2 fold change [7] of the same target?
A: Its log2 fold change is -0.146.

Q: And the log2 fold change [8]?
A: Its log2 fold change is -0.002.

Q: What does the source list for RUFY3 isoform 3 (UniProt Q7L099)?
A: log2 fold change [10]: 0.019; log2 fold change [4]: 0.012; log2 fold change [9]: -0.03; log2 fold change [6]: -0.028; log2 fold change [1]: 0.011; log2 fold change [8]: 0.065; log2 fold change [2]: -0.075; log2 fold change [3]: -0.07

Q: For SAFB2 (UniProt K7EQU4), which log2 fold change [5] is on record?
A: The log2 fold change was -0.172.

Q: And the log2 fold change [7]?
A: The log2 fold change was -0.277.

Q: What does the source list for RBMY1E (UniProt A6NEQ0)?
A: log2 fold change [10]: -0.238; log2 fold change [9]: 0.06; log2 fold change [7]: -0.003; log2 fold change [1]: -0.044; log2 fold change [2]: -0.072; log2 fold change [3]: -0.099

Q: Which results are given for RPS6KA3 (UniProt P51812)?
A: log2 fold change [10]: -0.024; log2 fold change [4]: 0.08; log2 fold change [5]: 0.018; log2 fold change [9]: 0.072; log2 fold change [7]: 0.061; log2 fold change [1]: -0.043; log2 fold change [8]: -0.345 (active); log2 fold change [2]: -0.085; log2 fold change [3]: -0.017

Q: With RNF26 (UniProt Q9BY78) as the target, how does the log2 fold change [7] read?
A: Its log2 fold change is -0.08.

Q: What about the log2 fold change [1] of the same target?
A: Its log2 fold change is -0.073.
